# PubChem BioAssay (NCATS)
# Results filed as inconclusive are left out. Calls of active or inactive are those of the source. Calls come from the whole dose curve; as a rule, active = well fitted inhibition curve with a large enough effect; inconclusive = small, poorly fitted or top-dose-only effect; inactive = flat fitted curve, though single readings scatter.
# Test: P-glycoprotein substrates identified in KB-8-5-11 adenocarcinoma cell line, qHTS therapeutic library screen (AID 1346987); note: nearly all actives have a fitted effect of over 65% in size
# Conditions: KB-8-5-11 (P-gp overexpressing) viability, CellTiter-Glo, 72 h; series mostly up to 44.5 µM; activity change, negative = cytotoxicity: at the top concentration
# Outline: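 In this qHTS, P-gp-rich KB-8-5-11 cells received library compounds across a concentration range. Viability was quantified by luminescence after 72 h at 37 degree C.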
# % is set by controls: 0 for no effect and ±100 for the full control effect; potency is the fitted concentration of half-maximal effect.
Structure (SMILES),outcome,Potency,"activity change, negative = cytotoxicity"
C=C1C[C@]23C[C@H]1CC[C@H]2C1=C[C@H]2OC(=O)[C@@](C)([C@H]1[C@@H]3C(=O)O)[C@H]2O,inactive,–,–
CCCCNc1ncc2c(-c3ccc(CN4CCN(C)CC4)cc3)cn(C3CCC(O)CC3)c2n1 (stereo not drawn),–,1300 nM (active),–
CC1=CC2C(CC1OC1OC(CO)C(O)C(O)C1O)C(C)CC(=O)C2C(C)C (stereo not drawn),–,–,9.7% (inactive)
C=CC1C(OC2OC(CO)C(O)C(O)C2O)OC=C(C(=O)OC)C1CC(=O)OCC1C(C)C(O)CC1C(CO)COC(=O)CC1C(C(=O)O)=COC(OC2OC(CO)C(O)C(O)C2O)/C1=C\C (stereo not drawn),–,–,-0.744% [at 9.29 µM] (inactive)
CC(=O)C1=CCC2C3CCC4CC(O[C@@H]5O[C@H](CO)[C@@H](O[C@@H]6O[C@@H](C)[C@H](O)[C@@H](O)[C@H]6O)[C@H](O)[C@H]5O[C@@H]5O[C@H](CO)[C@@H](O)[C@H](O)[C@H]5O)CCC4(C)C3CCC12C (stereo partly drawn),inactive [at 17.3 µM],–,–
COC(=O)c1cc(OC)cc(OC)c1C(=O)c1c(OC)cc2c(c1O)C1CCCC(C)(O2)O1 (stereo not drawn),inactive [at 17.3 µM],–,–
C[C@H](N)C(=O)N[C@@H](Cc1ccc(O)cc1)C(=O)N1CCC[C@H]1C(=O)NCC(=O)N[C@@H](CCCCN)C(=O)N[C@@H](Cc1ccccc1)C(N)=O,inactive [at 9.29 µM],–,–
C=C1CC[C@@H]2[C@](C)(CO[C@@H]3O[C@H](CO)[C@@H](O)[C@H](O)[C@H]3O)[C@H](O)CC[C@@]2(C)[C@@H]1C/C=C1/C(=O)OC[C@H]1O,–,–,1.68% [at 17.3 µM] (inactive)
CC1OC(O[C@H]2CC[C@@]3(C)C(CC[C@]4(C)C3CC=C3C5CC(C)(C)CC[C@]5(C(=O)OC5OC(CO)C(OC6OC(COC7OCC(O)C(O)C7O)C(O)C(O)C6O)C(O)C5O)CC[C@]34C)C2(C)C)C(O)C(O)C1OC1OCC(OC2OCC(O)C(O)C2O)C(O)C1O (stereo partly drawn),inactive [at 9.29 µM],–,–
CC(=O)OC1C(O)C2C(C)C3=CC(=O)OC3(O)CC2C2(C)CCCC(C)(CO)C12 (stereo not drawn),inactive [at 17.3 µM],–,–
Nc1nc2c(ncn2[C@@H]2O[C@@H]3COP(=O)(O)O[C@H]3[C@H]2O)c(=O)[nH]1,inactive,–,–
CC(C)(C)NS(=O)(=O)c1cncc(-c2cc(F)c3nc(N)nn3c2)c1,–,–,6.93% (inactive)
CC(=O)O[C@H]1[C@H](O[C@H]2[C@@H]3C=CO[C@@H](O[C@@H]4O[C@H](CO)[C@@H](O)[C@H](O)[C@H]4O)[C@@H]3[C@@]3(CO)O[C@@H]23)O[C@@H](C)[C@H](OC(=O)/C=C/c2ccccc2)[C@H]1OC(=O)/C=C/c1ccccc1,inactive [at 9.29 µM],–,–
O=C(O)c1cn(C2CC2)c2cc(N3C[C@@H]4C[C@H]3CN4)c(F)cc2c1=O,inactive,–,–
O=C(c1ccc2nccnc2c1)N1CCCCC1,inactive,–,–
CC(C)(C)c1ccc(S(=O)(=O)Nc2ccc(Cl)cc2C(=O)c2cc[n+]([O-])cc2)cc1,–,–,-16.6% (inactive)
CCCOc1ccc(-c2nc(OC)c3ccccc3n2)cc1,–,–,-10.1% (inactive)
C=C1C(=O)O[C@@H]2C[C@H](C)[C@@]3(O)C=C(C(C)=O)[C@]4(CC3C[C@H]12)C(=O)O[C@H]1C[C@@H](C)C(CCC(C)=O)=CC[C@H]14 (stereo partly drawn),inactive [at 17.3 µM],–,–
